# Measurements reported in ChEMBL document CHEMBL1157539, “Thousands of chemical starting points for antimalarial lead identification” (Nature, 2010).
# Legend:
# Type in all cases: functional
# Plasmodium falciparum [1] = test: GSK_TCMDC: Inhibition of Plasmodium falciparum 3D7 in whole red blood cells, using parasite LDH activity as an index of growth. Test compounds present at 2uM
# Plasmodium falciparum [2] = test: GSK_TCMDC: Inhibition of Plasmodium falciparum Dd2 in whole red blood cells, using parasite LDH activity as an index of growth. Test compounds present at 2uM
# HepG2 = test: GSK_TCMDC: Percent inhibition of human HepG2 cell line. Test compounds present at 10uM.
SMILES,Inhibition (Plasmodium falciparum [1]) [%],Inhibition (Plasmodium falciparum [2]) [%],Inhibition (HepG2) [%]
CCc1ccc(S(=O)(=O)Nc2ccc(CCN3CCC(N4CCCCC4)CC3)cc2)cc1,100,13,35
CCN(CC)CCNc1nccc(N(C)c2ccc(NC(=O)Nc3cc(C(F)(F)F)ccc3F)cc2)n1.O=C(O)C(F)(F)F,97,25,74
CNCCNCc1ccc(-c2ccc(-c3nc4cc(C(F)(F)F)ccc4[nH]3)s2)cc1.O=C(O)C(F)(F)F,99,100,30
Cc1ccc2sc(N3CCN(C(=O)c4ccc([N+](=O)[O-])o4)CC3)nc2c1C,90,86,0
O=C(NCc1cccc(C(F)(F)F)c1)c1ccc(CNC(=O)c2ccc(O)c(-c3ccc(Cl)c(Cl)c3)c2)cc1,92,15,7
CNC(=N)c1ccc(NC(=O)Nc2ccc(C(=N)NC)cc2)cc1.Cl,84,71,0
CCOC(=O)c1cc2c(CCN3C(=O)c4ccccc4C3=O)cn(C)c2cc1-c1ccncc1,100,90,99
NS(=O)(=O)c1cccc(Nc2nc(N[C@@H]3CCNC3)nc3cc[nH]c(=O)c23)c1.O=C(O)C(F)(F)F,99,98,7
CC(C)CCNCc1c(O)ccc2ccccc12,95,51,9
COc1ccc(NC(=O)Nc2ccc(-c3ccncc3)c(C(F)(F)F)c2)cc1N1CCN(C)CC1,100,62,5
NC(=O)c1cccc(C(=O)Nc2cccc(-c3cccc(-c4nc5cc(C(F)(F)F)ccc5[nH]4)c3)c2)c1,100,85,71
O=C(Nc1cccc(C(F)(F)F)c1)c1cccc(S(=O)(=O)NC2CCCN(CC3CCCCC3)C2)c1.O=C(O)C(F)(F)F (stereo not given),97,15,18
O=C(O)C(F)(F)F.OCC1CCN(Cc2ccc(-c3cccc(-c4nc5cc(C(F)(F)F)ccc5[nH]4)c3)cc2)CC1,99,73,19
CS(=O)(=O)c1ccc(Nc2ncc(-c3ccc(S(C)(=O)=O)cc3)c(OCC(F)(F)F)n2)cc1,97,98,0
O=C(NC1CC1)c1cnc(N2CCN(Cc3ccc(Cl)cc3)CC2)c(Cl)c1.O=C(O)C(F)(F)F,93,91,39
CC1(C)N=C(N)N=C(N)N1c1ccccc1.Cl,98,1,16
Cn1c(N)c(N=O)c(=O)[nH]c1=O,97,82,58
COc1cc2c(C3CCN(CC4CCC(NC(=O)/C=C/c5ccc(Cl)c(Cl)c5)CC4)CC3)c[nH]c2cn1 (stereo not given),100,100,44
CN(C)CCNCc1ccc(-c2ccc3c(Nc4ccc(F)cc4Cl)ccnc3c2)o1,100,100,31
COc1ccc(C2(CNCC(O)c3cccc([N+](=O)[O-])c3)CCCCC2)cc1OC.Cl (stereo not given),95,85,0

SMILES,Inhibition (Plasmodium falciparum [1]) [%],Inhibition (Plasmodium falciparum [2]) [%],Inhibition (HepG2) [%]
COc1ccccc1N1CCN(C(C(=O)NCc2cccc(F)c2)c2ccc(C)cc2)CC1 (stereo not given),94,80,4
COc1ccc(-c2cccc(NC(=O)c3cccc(C#N)c3)c2)cc1CN1CCN(C)CC1.O=C(O)C(F)(F)F,91,16,25
COc1cc(CNC[C@@H](O)[C@H](Cc2ccccc2)NC(=O)c2cc(C3CCCC3)cc(N3CCCC3=O)c2)cc(OC)c1.Cl,97,76,16
Cc1c(-c2cccc(CNCCc3ccc(Cl)cc3)c2)cnc(N)c1C.Cl,87,30,9
C=CCc1ccc(C2CCN(CCCCNC(=O)c3ccc(NC(=O)c4ccc(Cl)cc4)cc3)CC2)cc1,100,97,27
Cl.c1ccc2cc(CNCCCN3CCN(CCCNCc4ccc5ccccc5c4)CC3)ccc2c1,100,65,60
CCOC(=O)N[C@@H]1CN[C@@H](C#Cc2cc3c(Nc4ccc(OCc5cccc(F)c5)c(Cl)c4)ncnc3s2)C1,86,13,8
CN(C)CCN(Cc1ccc(-c2ccc(CNCCc3ccccc3)cc2)nc1)C(=O)CCC1CCCC1.O=C(O)C(F)(F)F,96,89,98
O=C(NCC1CCC(C(=O)NCc2cccc3ccccc23)CC1)c1ccc(O)c(-c2ccc(Cl)c(Cl)c2)c1 (stereo not given),100,92,0
CS(=O)(=O)N(c1ccccc1)c1cc(C(=O)N[C@@H](Cc2ccccc2)[C@H](O)CNC2CCCCC2)cc(N2CCCC2=O)c1,100,97,8
CCCCCCCc1c(C)nc2c(OC)cccc2c1O,89,85,0
Nc1c2c(nc3ccc(NC(=O)c4ccccc4)cc13)CCCC2,99,8,0
Br.C=CCN1Cc2c(O)cccc2C(c2ccc(O)c(O)c2)C1 (stereo not given),97,6,0
COc1ccc([N+](=O)[O-])cc1N(Cc1ccccc1-c1ccccc1)S(=O)(=O)c1ccc(C(F)(F)F)cc1[N+](=O)[O-],88,92,2
CC[C@H](C)CNC(=O)c1cncc(-c2ccc(CNC3Cc4ccccc4C3)cc2)c1.O=C(O)C(F)(F)F,100,95,14
Cc1noc(-c2ccccc2)c1NC(=O)N1CCN(CCCCCCNC(=O)/C=C/c2ccc(Cl)c(Cl)c2)CC1,95,1,6
CC(=O)C=C1CC(=O)N(C[C@@H](O)[C@H]2O[C@@H]3OC(C)(C)O[C@@H]3[C@H]2O)c2ccccc2N1,90,2,0
COc1ccc2ccccc2c1CNCC1CCN(CC2CCCCC2)CC1.O=C(O)C(F)(F)F,98,27,23
Cc1ccc2nc3c(cc(C(=O)NCc4ccccc4)c(=N)n3CCCn3ccnc3)c(=O)n2c1,93,0,10
CC(C)C[C@H](NC(=O)c1ccc(OCCN2CCOCC2)cc1)C(=O)N[C@H](/C=N/NC(=O)OC(C)(C)C)CCc1ccccc1,96,87,8

SMILES,Inhibition (Plasmodium falciparum [1]) [%],Inhibition (Plasmodium falciparum [2]) [%],Inhibition (HepG2) [%]
Cc1cc(NC(=O)NCCN2CCC(NS(=O)(=O)c3ccccc3F)CC2)c2ccccc2n1,81,44,0
O=C(O)c1ccc2nc(-c3ccccn3)c(-c3ccccn3)nc2c1,97,18,3
Cl.O=C(Nc1cccc(Cl)c1Cl)N1CCc2cc3nccc(N4CCN5CCC[C@H]5C4)c3cc21,98,100,9
N#Cc1cccc(Nc2cc(C(F)(F)F)nc(Nc3ccccc3)n2)c1.O=C(O)C(F)(F)F,92,17,7
CC(C)c1sc(N2CCN(C)CC2)nc1C(=O)NCCc1ccc(Br)cc1.O=C(O)C(F)(F)F,89,60,0
Cc1nc2ccccc2c(O)c1-c1ccc(Cl)cc1,93,91,0
Br.CCc1cccc(OCCCON2C(=N)N=C(N)NC2(C)C)c1,95,94,63
CC(C)(C)c1ccc(NC(=O)c2cccc(CN3CCCN(Cc4cccc(C#N)c4)CC3)c2)cc1.O=C(O)C(F)(F)F,97,12,39
CC(=O)O.Nc1nc(N)c2cc3ccc(OCc4ccccc4)cc3nc2n1,100,75,78
O=[N+]([O-])c1cccc(C=NNc2nc(=Nc3ccccc3)[nH]c(=Nc3ccccc3)[nH]2)c1,99,55,10
COc1ccc(OCC(=O)Nc2nc(-c3ccc(OC)cc3)c(C)s2)cc1,100,87,0
COc1ccc2c(=NN=Cc3cccc(Cl)c3)cc(C)[nH]c2c1,100,99,3
CCN1CCC(N(Cc2ccc(-c3ccc(C(F)(F)F)cc3)cc2)C(=O)Cn2c(CCc3cccc(F)c3F)cc(=O)c3ccc(OCc4ccccc4)cc32)CC1.O=C(O)C(O)C(O)C(=O)O,100,86,60
Cc1cc(N[C@@H](Cc2ccccc2)C(=O)NC2CCCC2)nc(NCCc2ccc(F)cc2)n1.O=C(O)C(F)(F)F,100,61,21
Cc1cc(SC(C)(C)C)cc2c(Cl)c(C(N)=O)cnc12,98,98,83
CC(CCCCOCCc1ccccc1)NCC(O)c1cc(Cl)c(N)c(Cl)c1 (stereo not given),96,95,0
CCCN(CCC)CCCN(CCCN(CCC)CCC)c1cc(C)nc(Nc2ccc(Cl)cc2)n1.Cl,100,100,34
FC(F)c1nc2ccccc2n1-c1nc(N2CCOCC2)nc(N2CCOCC2)n1 [ZSTK-474],99,99,47
Cc1cc(-c2cccc3c(C(=O)N4CCc5cc6nccc(N7CCCN(C)CC7)c6cc54)cccc23)cc(C)n1.Cl,100,100,17
O=C(Nc1ccc(Cl)c(Cl)c1)N1CCC(NCc2cccc([N+](=O)[O-])c2)CC1.O=C(O)C(F)(F)F,97,12,8
